Measured values reported in PubChem BioAssay AID463173 (ICCB-Longwood Screening Facility, Harvard Medical School, 2010).
The whole screen tested about 52,000 compounds, of which about 4,300 (8.3%) were called active. Rule as the data show it: active = survival mostly below about 52% (no sharp cut-off); inactive = mostly above about 56%. The entries come from a sample that favours actives as a whole.

tested on: DeltatarO mutant; assay: growth inhibition of S. aureus wild type versus tarO mutant, primary screen, teichoic acid synthesis inhibitors, RN4220, OD600 (AID 463173); settings: OD600, 18 h, stronger effect = lower value, screened at 18.75 µg/mL (by protocol)

Row | Compound | survival
1 | CC1CCN(S(=O)(=O)c2ccc3c(c2)N(CC(=O)NCC(C)c2ccccc2)C(=O)CO3)CC1 (stereo not drawn) | 64% (inactive)
2 | COc1cccc(C(=O)N2CCC(c3nc4ccccc4s3)CC2)c1 | 70% (inactive)
3 | COc1ccc(OC)c(NC(=O)C(C)n2nc(C)c3c(C)n(-c4ccccc4)nc3c2=O)c1 (stereo not drawn) | 93% (inactive)
4 | COC(=O)c1ccccc1NC(=O)CSc1cc(-c2ccccc2)nc(C)n1 | 71% (inactive)
5 | CCOC(=O)c1c(NC(=O)c2cc(CC(C)C)on2)sc(C(C)=O)c1C | 54% (active)
6 | Cc1cc(NC(=O)c2cccn2-c2nnc(N3CCCCC3)s2)ccc1Br | 117% (inactive)
7 | CC(=O)c1ccc(NC(=O)CCCSc2nc(-c3ccco3)cc(C(F)(F)F)n2)cc1 | 98% (inactive)
8 | CCC(CC)C(=O)Nc1nnc(S(=O)(=O)N2CCc3ccccc32)s1 | 73% (inactive)
9 | Cc1cc(NC(=O)OC2CCCC2)ccc1NC(=O)OC1CCCCC1 | 75% (inactive)
10 | Cc1cccc(C(=O)Nc2nnc(S(=O)(=O)N(C)Cc3ccco3)s2)c1 | 25% (active)
11 | CCOc1ccccc1Nc1ncnc2c1cnn2-c1ccc(C)cc1 | 87% (inactive)
12 | N/C(=N\c1nc2ccccc2o1)NC(=O)/C=C/c1ccco1 | 85% (inactive)
13 | CCOc1nc(NC(=O)NS(=O)(=O)Oc2cccc(F)c2)nc(-c2ccccc2)n1 | 74% (inactive)
14 | COCCCNC(=O)Nc1cc(C(=O)NCc2ccc(OC)cc2)ccc1N1CCCC1 | 67% (inactive)
15 | O=C1[C@@H]2CSC(c3ccc(F)cc3)N2C(=O)N1c1ccc(Cl)cc1 (stereo partly drawn) | 76% (inactive)
16 | COc1ccc(S(=O)(=O)N2CCN(S(=O)(=O)c3ccccc3)CC2)cc1 | 87% (inactive)
17 | CCOC(=O)c1c(NC(=O)c2cc3ccccc3c(=O)o2)sc2c1CCC(C)C2 (stereo not drawn) | 129% (inactive)
18 | CCCSc1nnc2n(-c3cccc(C)c3)c(=O)c3c4c(sc3n12)CCCC4 | 5% (active)
19 | Cc1ccccc1CSc1nc2ccsc2c(=O)n1CCC(C)C | 68% (inactive)
20 | CCn1cc(S(=O)(=O)c2ccc(C)cc2)c(=O)c2cc(F)c(N3CCCCCC3)cc21 | 90% (inactive)

Row | Compound | survival
21 | CCOc1ccc(-c2nc(CSCC(=O)NCc3ccc(C)cc3)c(C)o2)cc1 | 78% (inactive)
22 | CCOc1ccc(-c2cc(C(=O)NCc3ccccc3Cl)c3ccccc3n2)cc1 | 89% (inactive)
23 | CCc1c(C)sc2c1CCN(C(=O)Nc1cc(OC)c(OC)c(OC)c1)C2c1ccccc1 (stereo not drawn) | 25% (active)
24 | CCOc1cc(C(=O)OCc2cc(=O)n3nc(CC)sc3n2)cc(OCC)c1OCC | 87% (inactive)
25 | COC(=O)c1ccc(-c2nc(-c3ccc(OC)c(OC)c3)no2)cc1 | 64% (inactive)
26 | COc1ccc(N(Cc2ccccc2)C(=O)c2nc(S(C)(=O)=O)ncc2Cl)cc1 | 51% (inactive)
27 | Brc1ccc(-c2nc3ccccn3c2Nc2ccc3c(c2)OCCO3)o1 | 85% (inactive)
28 | O=C(Nc1nc2n(n1)C(c1ccccc1)C=C(c1ccccc1)N2)c1ccc(Cl)c([N+](=O)[O-])c1 (stereo not drawn) | 63% (inactive)
29 | COc1cccc2c1cc1c(=O)n(CC(=O)N3CCN(c4cc(Cl)ccc4C)CC3)nc(C)n12 | 74% (inactive)
30 | Cc1nn(-c2ccccc2)c(-n2cccc2)c1C(=O)NCCCN1CCN(c2ccccc2F)CC1 | 63% (inactive)
31 | CCOc1cc(C2C(C(=O)OC)=C(C)NC3=C2C(=O)c2ccccc23)ccc1O (stereo not drawn) | 31% (active)
32 | CCc1ccc(C(=O)COC(=O)C(NC(=O)C2CCC(C)CC2)C(C)C)cc1 (stereo not drawn) | 72% (inactive)
33 | CCOc1ccc(NS(=O)(=O)c2ccc(NC(=O)N3CCCC3)cc2)cc1 | 101% (inactive)
34 | Cc1ccc(OCC(=O)Nc2ccc(Cl)c(-c3nc4ccccc4[nH]3)c2)cc1C | 43% (active)
35 | CC1=C(C(=O)Nc2ccc(C)cc2C)C(c2cc(Br)ccc2F)n2ncc(C(=O)Nc3ccc(C)cc3)c2N1 (stereo not drawn) | 89% (inactive)
36 | CCC(C)NC(=O)C1CCN(S(=O)(=O)c2ccc3c(ccn3CC)c2)CC1 (stereo not drawn) | 8% (active)
37 | CCOC(=O)c1c(-c2ccccc2)oc2ccc(NS(=O)(=O)c3ccc(C)cc3)cc12 | 83% (inactive)
38 | CCC(C)NC(=O)CSc1nc2cc3c(cc2c(=O)n1CCCCCC(=O)NCc1ccc(OC)cc1)OCO3 (stereo not drawn) | 76% (inactive)
39 | Cc1ccc2occ(CC(=O)Nc3ccc(S(=O)(=O)N4CCCC(C)C4)cc3)c2c1 (stereo not drawn) | 58% (inactive)
40 | Cc1ccc(Cn2nnc3c(=O)[nH]c(C4CCCN(C(=O)c5ccco5)C4)nc32)cc1 (stereo not drawn) | 91% (inactive)

Row | Compound | survival
41 | Cc1ccc(CNC(=O)c2c(-c3cccc(Br)c3)noc2C)o1 | 87% (inactive)
42 | COc1ccccc1N1CCN(c2cc(C)nc3nc(-c4ccc(Cl)cc4)nn23)CC1 | 38% (active)
43 | COc1ccc(NC(=O)CSc2nnc(-c3nonc3NC(C)=O)n2-c2ccccc2)cc1 | 60% (active)
44 | Cc1nn(S(=O)(=O)c2ccccc2)c(C)c1S(=O)(=O)N1CCC(C)CC1 | 72% (inactive)
45 | Cc1ccc(CCNC(=O)Cn2ncc3c([nH]c4ccccc43)c2=O)cc1 | 102% (inactive)
46 | CCN1/C(=C2/SC(=S)N(N)C2=O)Sc2ccccc21 | 77% (inactive)
47 | Cc1ccc(C(C)C)c(OCC(=O)Nc2ccc3c(c2)nc(CCNC(=O)c2ccco2)n3C)c1 | 54% (inactive)
48 | COc1ccc(S(=O)(=O)c2nnn(-c3ccc(C)c(Cl)c3)c2C)cc1 | 99% (inactive)
49 | Cc1cccc(NC(=O)C2CCN(S(=O)(=O)c3cccc4nsnc34)CC2)c1C | 88% (inactive)
50 | COc1ccc(C(=O)c2oc3ccccc3c2NC(=O)c2cccc(OC)c2)cc1 | 58% (inactive)
51 | O=C(NCCO)c1nc2ccccc2s1 | 73% (inactive)
52 | CCOc1ccccc1CNC(=O)CN1C(=O)CCCc2ccccc21 | 86% (inactive)
53 | COc1ccc(NC(=O)Nc2nnc(N(C)C3CCCCC3)s2)c(OC)c1 | 70% (inactive)
54 | COc1cc2c(cc1NC(=O)C(C)Oc1ccc(Cl)cc1Cl)oc1ccccc12 (stereo not drawn) | 38% (active)
55 | CCOC(=O)c1oc2c(c1C)-c1nn(Cc3ccccc3Cl)cc1CC2 | 38% (active)
56 | NC(=O)CN1C(=O)C2(SCC(=O)N2c2cccc(F)c2)c2ccccc21 (stereo not drawn) | 78% (inactive)
57 | CCOc1ccc(C(c2c(O)cc(C)n(CCOC)c2=O)N2CCC(C)CC2)cc1 (stereo not drawn) | 73% (inactive)
58 | Cc1ccc(C)c(CN2C(=O)c3ccccc3S(=O)c3ccc(C(=O)N(C)Cc4ccccc4)cc32)c1 (stereo not drawn) | 78% (inactive)
